Assay outcomes deposited in PubChem by National Center for Advancing Translational Sciences (NCATS).
KDM5B inh – KDM5B demethylase inhibition | AID 1347165 | Potency, µM (doses to about 57.7 µM), actives largely listed as inhibitors | hit rate 2.6% among 220,000 | KDM5B demethylase, FDH-coupled NADH fluorescence (FDH is formaldehyde dehydrogenase); active = well fitted inhibition curve with a large enough effect; note: 0% is about no effect; nearly all actives have a fitted effect of over 70% in size
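Inhibition is measured as reduced NADH fluorescence generation from FDH coupling to formaldehyde release. Truncated KDM5BΔAP at 200 nM final acts on H3K4me3 peptide (12.5 µM in substrate mix) in pH 7.5 HEPES buffer with Tween-20, 30 min, room temperature.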
Active calls of the source: *; i = inactive. The full list was thinned out, with hits kept by preference. Potency is the fitted concentration of half-maximal effect.

SMILES	KDM5B inh
O=C(O)CNC(=O)CCn1ccc2ccc(F)cc21	i
COc1ccc(-c2ccc3ncc(Nc4ccccc4F)n3n2)cc1OC	i
Cc1nn2c(c1-c1ccccc1OCc1ccccc1)N(Cc1cccnc1)CCC2	i
c1ccc(-c2ccnc3nc(C4CCC4)nn23)cc1	28.2µM*
Cc1nc2ccc(C(=O)N3C[C@@H]4CCN(C)C[C@]4(C(=O)O)C3)cc2s1	i
Cc1[nH]c2ccccc2c1C(=O)C(=O)NCCNC(=O)C1CCCC1	i
Cc1noc(C)c1-c1cc2c(c(-c3ccccc3F)c1)C(=O)N(C)C2	i
CCc1nc2c(c(-c3ccc(O)cc3)n1)CN(Cc1ccc(OC(F)(F)F)cc1)CC2	i
COc1ccc(-c2nc3c(c(=O)[nH]2)CCN(C(=O)c2ccccc2OC(F)(F)F)C3)cc1	i
COc1cc(C2NC(=O)N(C)C(C)=C2C(=O)OCCC(C)C)cc(Cl)c1O (configuration not stated)	i
O=C(NCCN1CCOCC1)c1ccc(-c2ccc(N3CCSCC3)nc2)cc1	28.2µM*
Cc1ccccc1-n1c(SCc2nc3ccccc3o2)nnc1N1CCOCC1	i
O=C(NC1CC1)c1ccc2nnc(-c3ccc(C(F)(F)F)cc3)n2c1	56.2µM*
Cc1cccc(-c2ocnc2C(=O)Nc2ccc(C)c(C)c2)c1	i
Cn1cc(CN[C@H]2[C@H](O)[C@H](O)C[C@@H]2c2ccc(N3CCOCC3)nc2)cn1	39.8µM*
Cn1nc(-c2nncn2CC2CC2)c2c1CCN(C(=O)c1nn(C)c3ccccc13)C2	i
CCc1nn(-c2ccc(OC)cc2)c(Oc2ccccc2F)c1CCC(=O)NC(C)C	i
COc1ccc(F)cc1-c1ccc(C=O)cc1	50.1µM*
CCCNC(=O)c1cc(-c2cccnc2)nc2ccccc12	i
COC(=O)c1ccccc1NC(=O)C1CCN(S(=O)(=O)Cc2ccccc2Cl)CC1	i
O=C(NC1CCSC1=O)c1cc2ccccc2o1 (configuration not stated)	i
Cn1nccc1C(=O)N1CC(CNC(=O)c2ccccc2)C2(C1)CN(c1ccccc1)C2 (configuration not stated)	i
CN(Cc1ccc(-c2ccccc2)cc1)Cc1nccs1	i
COc1ccc(CN2Cc3[nH]cnc3C[C@H]2c2nc(-c3ccc4ccccc4c3)no2)cc1	15.8µM*
Cc1cc(S(=O)(=O)Nc2cccc(-c3ccc(N4CCOCC4)nn3)c2)c(C)cc1Cl	i
SMILES	KDM5B inh
O=C(c1ccc[nH]1)N1CCC(n2cc(-c3nc(C4CC4)no3)nn2)C1 (configuration not stated)	i
CC(=O)NC1(C)CCN(Cc2cccc(-c3ccc(N4CCOCC4)cc3)c2)C1 (configuration not stated)	31.6µM*
CN1CCN(c2cc(=O)c3ccnc(N4CCOCC4)c3o2)CC1	i
Cc1ccc(C)c(N2CCN(C(=O)c3ccccc3NC(=O)Cn3c(C)cc(C)c(C#N)c3=O)CC2)c1	i
CCC(=O)N1CC(C(=O)Nc2ccccn2)C2(CCOCC2)C1 (configuration not stated)	i
CCOC(=O)N1CCN(S(=O)(=O)c2cc(Cl)c(C)cc2OCC)CC1	i
COc1ccccc1-c1cc2c(nc1-c1ccccc1)nc(C(=O)NCCN(C)C)n2C	31.6µM*
Cn1cnnc1-c1nn(C)c2c1CN(C(=O)c1nn(C)c3ccccc13)CC2	i
CC(C)NCc1cccc(OCc2ccccc2)c1	i
COc1cc(NC(=O)NCCn2c(C(F)(F)F)nc3ccccc32)cc(OC)c1	i
COC(=O)c1ccc(CC(Cc2ccc(C(=O)OC)o2)(C(C)=O)C(C)=O)o1	i
Cn1cc(C(=O)N2CCC3(CC2)CC(=O)N(CCCc2ccccc2)C3)cn1	i
COC(=O)c1cccc(C(=O)NCCc2ccccc2)c1	i
CC(C)c1ccc(NC(=O)c2c(F)cccc2Cl)cc1	i
CCn1ccc(C(=O)N2CCc3c(nc(-c4ccc(OC)cc4)[nH]c3=O)C2)n1	i
CC(C)NC(=O)c1nc(C(C)(C)C)c2ccccn12	112µM*
CCOC(=O)c1cccc(NC(=O)N2CC[C@@H](CC(=O)NCc3ccc(F)cc3)[C@@H](CC)C2)c1	i
CN(c1ccccc1)c1cc(=O)c2ccnc(NCC3CCOCC3)c2o1	i
Nc1nc2c(s1)C(c1cccc(F)c1F)CC(=O)N2 (configuration not stated)	22.4µM*
O=C(O)CNS(=O)(=O)c1cc(C(F)(F)F)cc(C(F)(F)F)c1	i
NC(=O)COc1cccc(C(=O)N2CCC3(CC2)OCCCC3O)c1 (configuration not stated)	i
Cn1ccnc1CN1CCN(c2nccc(-c3cccnc3)n2)CC1	i
O=C(NCc1ccc(Cl)cc1)c1ccc2oc(=O)n(Cc3ccccc3)c2c1	i
CCCC1(CO)CCCN(Cc2ccc(OCC(=O)N3CCCC3)cc2)C1 (configuration not stated)	i
